Assay outcomes deposited in PubChem by The Scripps Research Institute Molecular Screening Center.
Sampled rows, rich in hits. Any-hit rate of the full collection: about 3.5%.
FBW7 activator = human FBW7 E3 ligase activation, primary screen. Q969H0. AlphaScreen FBW7–phospho-cyclin E peptide binding, activator screen. normalized activity (activation), % at 26.1 µM. 650,000 compounds, 0.13% hits. AID 1259310; in the data active means normalized activity above about 1.9%;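 further: purified mutant Fbw7 with reduced substrate affinity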
Target sequence (Q969H0 whole entry, looked up): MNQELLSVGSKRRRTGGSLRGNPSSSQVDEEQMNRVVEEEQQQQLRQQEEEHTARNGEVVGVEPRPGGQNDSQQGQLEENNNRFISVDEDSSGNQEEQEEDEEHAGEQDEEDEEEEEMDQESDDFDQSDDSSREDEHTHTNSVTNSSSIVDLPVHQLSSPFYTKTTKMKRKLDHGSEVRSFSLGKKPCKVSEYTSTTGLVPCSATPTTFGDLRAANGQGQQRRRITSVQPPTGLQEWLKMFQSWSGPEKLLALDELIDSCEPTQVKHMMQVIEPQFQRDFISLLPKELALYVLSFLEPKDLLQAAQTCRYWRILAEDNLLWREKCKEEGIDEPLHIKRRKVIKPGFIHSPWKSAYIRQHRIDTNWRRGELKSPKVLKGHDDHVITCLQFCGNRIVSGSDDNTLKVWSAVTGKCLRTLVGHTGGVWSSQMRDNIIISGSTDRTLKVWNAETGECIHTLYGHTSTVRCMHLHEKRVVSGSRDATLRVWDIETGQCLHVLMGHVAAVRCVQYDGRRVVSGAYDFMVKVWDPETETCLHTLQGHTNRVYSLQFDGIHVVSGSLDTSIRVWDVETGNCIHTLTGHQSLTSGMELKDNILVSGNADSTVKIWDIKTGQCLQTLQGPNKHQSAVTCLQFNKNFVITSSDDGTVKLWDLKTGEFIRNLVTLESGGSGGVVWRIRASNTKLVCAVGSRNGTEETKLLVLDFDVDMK
GPR151 ag = activates the human receptor GPR151. 650,000 compounds, 1% hits. Q8TDV0. AID 1508602. activation, % at 11.2 µM. PathHunter beta-arrestin GPR151 cells, luminescence; in the data active means activation above about 4.9%;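 further: 0% = median of compound wells and 100% = cells with positive control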
MITF inh = inhibitors of human MITF; AID 1259374; 650,000 compounds, 0.91% hits; O75030; inhibition, % at 2.6 µM; AlphaScreen MITF homodimerization, bead proximity signal; in the data active means inhibition above about 50%;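 further: 0% = vehicle wells with protein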
TEAD-YAP inh = TEAD-YAP interaction inhibition | HEK-TIYL cells, TEAD-Gal4/YAP UAS-luciferase luminescence | inhibition, % at 9.12 µM | 640,000 compounds, 1.4% hits; in the data active means inhibition above about 32%;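 further: 0% = median of test compound wells and 100% = reference inhibitor wells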
MITF inh conf = human MITF inhibition, confirmation; shares compounds with MITF inh; AlphaScreen MITF homodimerization, biotin/His-MITF beads; inhibition, % at 2.6 µM; 4,700 compounds, 16% hits; AID 1259372;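 active means inhibition above a cutoff derived from the DMSO control wells, cut at about 28% in these data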;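 further: 0% = MITF dimer wells with DMSO only; inhibitors lower the bead chemiluminescence by keeping MITF from dimerizing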
AS interf DR = optically interferes with AlphaScreen signal in dose response. shares compounds with MITF inh. AlphaScreen optical interference counterscreen, cell-free. IC50, µM. 480 compounds, 6% hits. AID 1259373; call rule not given here
AlphaScreen intf2 = counter-screen: compounds optically interfering with AlphaScreen; shares compounds with MITF inh; LysRS AlphaScreen counterscreen, signal interference, triplicate; inhibition, % at 2.6 µM; 4,700 compounds, 7.6% hits;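 active means inhibition above a cutoff derived from the DMSO control wells, cut at about 30% in these data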
An asterisk follows results filed as active; . = not tested or not shown; ! = a repeat was not active.

SMILES	FBW7 activator	GPR151 ag	MITF inh	TEAD-YAP inh	MITF inh conf	AlphaScreen intf2	others
COc1ccc(/C=C2/N=C(c3ccc(OC)c(Br)c3)OC2=O)c(OC)c1	0.2	1.3	-7.1	-14.5	.	.
C[C@H]1C(=O)N2CCN(CCc3ccccc3)C[C@@H]2C(=O)N1C	-0.1	1.0	1.3	1.1	.	.
CCN(CC)C(=O)C1CCCN(Cc2sccc2C)C1 (centres undefined)	0.5	1.1	51.1*	1.5	16.6	12.7
CCCCC/C=C\C/C=C\C/C=C\CCCCCCC(=O)OC	.	0.6	1.4	.	.	.
COc1ccc(C(=O)N/C(=C\c2ccc([N+](=O)[O-])cc2)C(=O)Nc2ccc(C)c(C)c2)c(Cl)c1	1.3	-1.2	60.9*	-14.8	-1.2	-3.5
CCOC(=O)N1CCN(CC(=O)N2c3ccccc3Sc3ccccc32)CC1	-0.2	-0.6	52.6*	-10.1	12.0	3.2
CC(C)(C)c1ccc(OCC(=O)O/N=C(\N)Cc2ccc([N+](=O)[O-])cc2)cc1	0.1	0.4	11.6	3.1	.	.
Cc1ccc(NCc2ccccc2O)cc1	-0.1	1.4	11.9	-27.9	.	.
O=[N+]([O-])c1ccccc1CN1CCN(Cc2c[nH]c3ccccc23)CC1	0.1	-1.0	61.5*	10.7	5.7	-8.5
C/C(=N\NC(=O)Cc1cc(=O)[nH][nH]1)c1ccco1	-0.3	-0.9	59.5*	7.4	55.5*	4.4	AS interf DR=>6.48
COC(=O)N(C)Cc1nc2ccccc2n1Cc1c(F)cccc1Cl	0.0	1.7	14.8	0.9	.	.
Cc1nnc(CNC(=O)c2ccc(-n3cccc3)cc2)o1	-0.3	1.3	55.1*	11.8	55.3*	16.2	AS interf DR=>6.48
CN(C)CCNCC(=O)Nc1ccc(CN2CCCCC2)cc1	-0.1	-0.1	94.5*	3.5	9.0	16.3
COC(=O)c1sc(NC(=O)c2sc3ccccc3c2Cl)nc1C	0.1	1.8	28.2	-58.5	.	.
Fc1ccc(CN2CCN(CC3CC4C=CC3C4)CC2)cc1 (centres undefined)	0.0	-0.3	78.6*	7.5	6.6	19.6
CN(C)c1cccc(Nc2nc3ncnc(NCCCN4CCCC4=O)c3[nH]2)c1	-0.2	1.8	52.7*	-2.8	4.3	15.2
CCOc1ccccc1OCCOCCN1CC(C)OC(C)C1 (centres undefined)	0.3	-1.7	53.4*	10.0	0.9	14.2
CCCSc1nnc2c(n1)OC(c1ccc(F)cc1)Nc1ccccc1-2 (centres undefined)	0.1	-1.8	-6.1	-80.2	.	.
COc1ccc(Cl)cc1NC(=O)CN(C)S(=O)(=O)c1ccc(Br)cc1	0.1	-0.5	10.1	0.6	.	.
CCOC(=O)N1CCN(c2c(NCCCOC)c(=O)c2=O)CC1	0.0	1.6	-3.8	5.5	.	.
CCOc1ccc2nc(N=C(NC(=O)c3ccccc3)NC(=O)c3ccccc3)nc(C)c2c1	0.0	0.2	71.5*	-10.2	-2.2	11.4
O=C1c2c(O)cccc2Cc2cccc(O)c21	-0.1	-0.6	85.9*!	0.5	115.5*	-22.9	AS interf DR=>6.48
CCOc1ccccc1OCCN1CCCC1	0.9	-0.2	74.9*	6.8	-12.1	-8.5
CC1Cc2ccccc2N1C(=O)CN1CCCN(CC(=O)N2c3ccccc3CC2C)CC1 (centres undefined)	-0.2	0.1	62.2*	7.6	5.1	7.4
CCCOC(=O)c1c(NC(=O)/C=C/C(=O)O)sc2c1CCCCC2	-0.3	4.0	-1.7	20.3	.	.
SMILES	FBW7 activator	GPR151 ag	MITF inh	TEAD-YAP inh	MITF inh conf	AlphaScreen intf2	others
CN(CCOc1ccccc1)CC(=O)Nc1ccc(C(F)(F)F)cc1	-0.2	-1.4	66.1*	0.1	-16.6	1.8
CCS(=O)(=O)N1CCN(Cc2cc(OC)c(OC)c(OC)c2)CC1	0.0	1.8	51.8*	4.3	7.0	14.0
CCc1ccc(CN2CCN(Cc3ccc4ccccc4c3)CC2)cc1	-0.2	-0.6	64.0*	-2.0	-0.4	0.8
Cc1ccc(C)c(Cn2c(NCCNC(=O)C3CCC3)nc3c2c(=O)n(C)c(=O)n3C)c1	-0.1	0.0	73.1*	8.1	3.7	13.1
CCC(C)NC(=O)CCc1nc2cccnc2n1Cc1cccs1 (centres undefined)	0.0	0.3	9.6	0.1	.	.
O=S(=O)(Cc1ccccc1)N1CCN(C2CCN(Cc3ccccc3)CC2)CC1	-0.2	0.1	65.3*	-10.4	-6.7	-0.2
COc1ccc(S(=O)(=O)NCc2ccc3c(c2)OCO3)cc1I	0.1	1.3	-0.8	11.1	.	.
Cc1ccc(C(NC(=O)/C=C\c2ccc3c(c2)OCO3)C(=O)Nc2ccc3c(c2)OCO3)cc1 (centres undefined)	0.0	1.5	67.9*	11.8	-21.5	-0.3
CC1=NN(c2cccc(Cl)c2)C(=O)/C1=C/c1ccc(C)s1	-1.1	1.3	39.1	-23.6	.	.
CC(C)(C)c1nnc(NC(=O)CN2C(=O)C3C4C=CC(C4)C3C2=O)s1 (centres undefined)	-0.2	0.3	67.6*	3.8	0.8	-9.8
Cn1cc(CN2CCN(Cc3nccn3C)CC2)c(-c2ccc3c(c2)OCCO3)n1	0.0	4.3	2.3	0.0	.	.
Brc1cccc(OCCN2CCNCC2)c1	-0.7	-2.3	29.1	-10.3	.	.
CCC(=O)NC(c1ccc(Cl)cc1)c1cc(Cl)c2cccnc2c1O (centres undefined)	0.2	-0.7	-1.8	-2.2	.	.
CN(CCc1ccccn1)C(=O)COc1ccc2ccccc2c1	1.2	-0.7	84.5*	-22.1	-9.8	4.1
CC(=O)Nc1ccc(NC(=O)c2ccc3nc(Nc4ccc(-n5ccnc5)cc4)sc3c2)cc1	0.0	-1.6	4.0	-3.0	.	.
COc1cc(OC)c(OC)cc1CN1CCN(Cc2cccnc2)CC1	-0.1	-1.7	81.7*	-4.1	6.9	20.8
CCCCC1=NN2C(=N)/C(=C/c3cn(CCOc4ccccc4)c4ccccc34)C(=O)N=C2S1	-0.1	-0.6	-11.6	-7.4	.	.
Cc1ccc(NC(=O)CN2CCC(Cn3cnc4ccccc43)CC2)cc1Cl	-0.3	0.0	69.7*	-4.7	11.5	13.3
C[C@H]1C(=O)N2CCN(C(=O)NCc3ccccc3)C[C@@H]2C(=O)N1C	-0.3	-1.1	76.0*	9.4	73.0*	-7.1	AS interf DR=>6.48
CC1CN(Cc2cccc(Cl)c2)CC(C)O1 (centres undefined)	0.1	-0.8	63.9*	1.1	0.5	3.5
CC(=O)c1cccc(NC(=O)CN(CCc2ccccc2)S(=O)(=O)c2ccc(Cl)cc2)c1	0.1	0.8	-4.3	9.8	.	.
CN(C(=O)CN1CCN(c2cccc(Cl)c2)CC1)C1CCCCC1	-0.1	0.4	13.7	4.3	.	.
Cc1ccc(N=c2c([N+](=O)[O-])nn(-c3cccc(C)c3)n2O)cc1	-0.8	0.6	22.1	2.8	.	.
CN(C)c1cccc(C(=O)N2N=C(C(F)F)CC2(O)C(F)F)c1 (centres undefined)	0.5	-0.6	75.0*	9.4	12.8	19.2
Cc1ccc(CN2CCC(C(=O)NC(C)C)CC2)cc1	0.3	-0.9	64.7*	8.1	-5.5	-4.5
CCOC(=O)c1c(C)oc(NC(=O)c2ccc([N+](=O)[O-])cc2Cl)c1C#N	-0.1	1.1	53.8*	1.7	8.2	13.0
